In PubChem BioAssay (Tox21) one finds Potency and outcome data, which are given here for twelve molecules.

Assay [1] can be described thus: qHTS assay to identify small molecule antagonists of the glucocorticoid receptor (GR) signaling pathway - cell viability counter screen (AID 720693). Also: nearly all actives have a fitted effect of over 55% in size. Also: potency is read from the fitted curve at half-maximal effect.
The nature of assay [2]: qHTS assay for identifying genotoxic compounds that show differential cytotoxicity against isogenic chicken DT40 cell lines with known DNA damage response pathways - wild type cell line (AID 743012). Also: nearly all actives have a fitted effect of over 60% in size. Also: potency is read from the fitted curve at half-maximal effect. In outline:
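Parental DNA repair-proficient DT40 cells, 300 per well, were pre-incubated ~0.5 h at 37 C/5% CO2, pin-dosed with compounds in DMSO, then incubated 40 h. Viability was read as CellTiter-Glo luminescence after 30 min at room temperature.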

Assay [3] is described as follows: qHTS assay for identifying genotoxic compounds that show differential cytotoxicity against isogenic chicken DT40 cell lines with known DNA damage response pathways - Rev3 mutant cell line (AID 743014). Also: nearly all actives have a fitted effect of over 55% in size. Also: potency is read from the fitted curve at half-maximal effect.
The nature of assay [4]: qHTS assay for identifying genotoxic compounds that show differential cytotoxicity against isogenic chicken DT40 cell lines with known DNA damage response pathways - Rad54/Ku70 mutant cell line (AID 743015). Also: nearly all actives have a fitted effect of over 60% in size. Also: potency is read from the fitted curve at half-maximal effect.
The nature of assay [5]: qHTS assay to identify small molecule antagonists of the androgen receptor (AR) signaling pathway - cell viability counter screen (AID 743033; also: nearly all actives have a fitted effect of over 45% in size; also: potency is read from the fitted curve at half-maximal effect).
Assay [6] is described as follows: qHTS assay to identify small molecule antagonists of the androgen receptor (AR) signaling pathway using the MDA cell line - cell viability counter screen (AID 743041; also: nearly all actives have a fitted effect of over 45% in size; also: potency is read from the fitted curve at half-maximal effect). In outline: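 Same-well cytotoxicity was assessed by CellTiter-Fluor in MDA-kb2 AR-luc cells after 16 h of compound treatment under R1881 agonism.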
A short description of assay [7]: qHTS assay to identify small molecule antagonists of the thyroid receptor (TR) signaling pathway - cell viability counter screen (AID 743064). Also: nearly all actives have a fitted effect of over 50% in size. Also: potency is read from the fitted curve at half-maximal effect. A digest of the protocol:
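Viability of T3-stimulated (1 nM final) GH3.TRE-Luc cells is measured by CellTiter-Fluor fluorescence after 23.5 h compound exposure at 37 °C plus 30 min reagent incubation.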

Assay [8] addresses Estrogen receptor (Homo sapiens) (UniProt P03372). Briefly: qHTS assay to identify small molecule antagonists of the estrogen receptor alpha (ER-alpha) signaling pathway (AID 743069; active = well fitted curve in the direction sought with a large enough effect in the signal ratio in the repeat runs, not every such curve was filed as active; inconclusive = weak or mixed curves, or effect the other way; inactive = no such curve, though single readings can be large or run the other way; the % refers to the signal ratio; also: potency is read from the fitted curve at half-maximal effect). A digest of the protocol:
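Reporter cells (ER-alpha-bla, HEK293 background) are conditioned overnight in stripped-serum medium (2% charcoal-stripped FBS). Compound and 17beta-estradiol exposure runs 18 hr at 37C, 5% CO2.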

Assay [9] shares this target. The experiment in a line: qHTS assay to identify small molecule agonists of the estrogen receptor alpha (ER-alpha) signaling pathway (AID 743075; calls by dose curve).
The target is the same in assay [10]. Briefly: qHTS assay to identify small molecule agonists of the estrogen receptor alpha (ER-alpha) signaling pathway using the BG1 cell line (AID 743079). Also: nearly all actives have a fitted effect of over 20% in size.
Assay [11] in a line: qHTS assay to identify small molecule antagonists of the estrogen receptor alpha (ER-alpha) signaling pathway using the BG1 cell line (AID 743080; calls by dose curve;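 also: BG1 cells stimulated with 17beta-estradiol alongside compound; series mostly up to about 70 µM; nearly all actives have a fitted effect of over 25% in size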). A digest of the protocol: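 Seeding, 24 h rest, compound transfer from DMSO, 17beta-estradiol addition, 21.5 h incubation, CellTiter-Fluor (30 min, 37 C), then ONE-Glo (30 min, room temperature): this sequence was run on BG1-Luc-4E2 reporter cells.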

Assay [12] can be described thus: qHTS assay to identify small molecule antagonists of the estrogen receptor alpha (ER-alpha) signaling pathway using the BG1 cell line - cell viability counter screen (AID 743081).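 Also: compound given together with 17beta-estradiol as the ER stimulus; nearly all actives have a fitted effect of over 45% in size.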 Also: potency is read from the fitted curve at half-maximal effect.
The target of another assay is Aromatase (Homo sapiens) (UniProt P11511). Briefly: qHTS assay to identify aromatase inhibitors (AID 743083). Also: nearly all actives have a fitted effect of over 55% in size. Also: potency is read from the fitted curve at half-maximal effect.
Assay [13] deals with thyroid hormone receptor (rat, GH3 cells). Briefly: qHTS assay to identify small molecule agonists of the thyroid receptor (TR) signaling pathway (AID 743066; calls by dose curve).
A short description of assay [14]: qHTS assay to identify small molecule antagonists of the estrogen receptor alpha (ER-alpha) signaling pathway - cell viability counter screen (AID 743074; calls by dose curve;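 also: HEK293 cells carrying ER-alpha-UAS-bla reporter stimulated with 17beta-estradiol; nearly all actives have a fitted effect of over 45% in size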; also: potency is read from the fitted curve at half-maximal effect).
The target in assay [15] is Androgen receptor (Homo sapiens) (UniProt P10275). Briefly: qHTS assay to identify small molecule antagonists of the androgen receptor (AR) signaling pathway using the MDA cell line (AID 743042; also: nearly all actives have a fitted effect of over 55% in size; also: potency is read from the fitted curve at half-maximal effect). A digest of the protocol:
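MDA-kb2 breast carcinoma cells carrying MMTV-luciferase (AR/GR responsive) were co-treated with compounds and the agonist R1881 for 16 h at 37C. Inhibition read as ONE-Glo luminescence; CellTiter-Fluor fluorescence measured in parallel for cytotoxicity.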

Assay [16] is described as follows: qHTS assay to identify small molecule antagonists of the thyroid receptor (TR) signaling pathway (AID 743065). Also: nearly all actives have a fitted effect of over 55% in size. Also: potency is read from the fitted curve at half-maximal effect. In outline: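 GH3.TRE-Luc rat pituitary cells (two TREs driving luciferase) were dosed with compound, then stimulated with 1 nM T3 (final) for 23.5 h at 37 C. ONE-Glo luminescence was the read-out, with CellTiter-Fluor fluorescence as the cytotoxicity counter-screen.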

In assay [17] the target is Androgen receptor (Homo sapiens) (UniProt P10275). Briefly: qHTS assay to identify small molecule antagonists of the androgen receptor (AR) signaling pathway (AID 743035; active = well fitted inhibition curve with a large enough effect in the signal ratio in the repeat runs, not every such curve was filed as active; inconclusive = weak or mixed curves, or effect the other way; inactive = no such curve, though single readings can be large or run the other way; the % refers to the signal ratio; also: potency is read from the fitted curve at half-maximal effect). A digest of the protocol: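 HEK293 cells stably carrying a UAS-driven beta-lactamase reporter (AR-UAS-bla GripTite) were plated for 4 h at 37C, then given compound and the agonist R1881 and incubated 16 h. Reporter activity was read by LiveBLAzer B/G FRET fluorescence after 2 h at room temperature.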

Assay [18] shares this target. The experiment in a line: qHTS assay to identify small molecule agonists of the androgen receptor (AR) signaling pathway (AID 743036; active = well fitted activation curve with a large enough effect in the signal ratio in the repeat runs, with a control signal flat, not every such curve was filed as active; inconclusive = weak or mixed curves, or effect the other way; inactive = no such curve, though single readings can be large or run the other way; the % refers to the signal ratio). A digest of the protocol:
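Screening used 2,000 AR-bla HEK293 cells per well, treated 16 h at 37C with test compounds in DMSO alongside positive and DMSO-only controls; beta-lactamase activity was then read by LiveBLAzer B/G FRET fluorescence after 2 h at room temperature.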

Values joined by “and” are separate entries in the source; they are usually repeats but may differ in a detail not shown here. Equal values may be shown once. The source holds several records for some structures; these can differ, active in one and inactive in another. Active and inactive are the calls of the source. Unless noted, calls follow the shape of the dose curve; as a rule, active = well fitted curve in the direction sought with a large enough effect in the repeat runs; inconclusive = weak or mixed curves; inactive = no such curve, though single readings can be large; an effect the other way counts as inactive or inconclusive.

Chain of Androgen receptor (Homo sapiens) (P10275 whole entry, looked up): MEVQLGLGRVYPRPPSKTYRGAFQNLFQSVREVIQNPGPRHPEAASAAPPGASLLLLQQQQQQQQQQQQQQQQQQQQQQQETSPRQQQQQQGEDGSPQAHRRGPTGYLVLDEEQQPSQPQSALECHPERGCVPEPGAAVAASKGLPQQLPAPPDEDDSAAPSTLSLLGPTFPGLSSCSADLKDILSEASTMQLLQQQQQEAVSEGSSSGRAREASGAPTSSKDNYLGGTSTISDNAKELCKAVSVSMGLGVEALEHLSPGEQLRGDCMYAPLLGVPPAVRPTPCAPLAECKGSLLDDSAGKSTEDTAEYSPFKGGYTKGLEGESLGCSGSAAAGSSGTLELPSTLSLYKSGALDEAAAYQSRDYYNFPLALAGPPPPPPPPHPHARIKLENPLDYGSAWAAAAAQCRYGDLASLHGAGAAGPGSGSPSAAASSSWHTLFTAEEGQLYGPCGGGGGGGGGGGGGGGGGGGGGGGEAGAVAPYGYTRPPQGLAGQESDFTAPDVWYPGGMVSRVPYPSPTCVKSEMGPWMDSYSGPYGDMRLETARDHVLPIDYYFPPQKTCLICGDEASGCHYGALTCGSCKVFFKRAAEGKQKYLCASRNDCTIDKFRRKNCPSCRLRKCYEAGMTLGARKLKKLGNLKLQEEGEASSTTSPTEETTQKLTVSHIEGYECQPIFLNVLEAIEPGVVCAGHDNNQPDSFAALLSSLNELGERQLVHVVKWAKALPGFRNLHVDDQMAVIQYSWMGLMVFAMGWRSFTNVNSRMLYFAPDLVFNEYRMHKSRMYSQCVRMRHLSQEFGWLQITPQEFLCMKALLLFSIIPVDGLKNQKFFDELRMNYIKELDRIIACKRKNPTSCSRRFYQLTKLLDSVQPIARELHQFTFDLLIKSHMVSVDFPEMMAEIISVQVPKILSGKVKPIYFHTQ
Chain of Estrogen receptor (Homo sapiens) (P03372 whole entry, looked up): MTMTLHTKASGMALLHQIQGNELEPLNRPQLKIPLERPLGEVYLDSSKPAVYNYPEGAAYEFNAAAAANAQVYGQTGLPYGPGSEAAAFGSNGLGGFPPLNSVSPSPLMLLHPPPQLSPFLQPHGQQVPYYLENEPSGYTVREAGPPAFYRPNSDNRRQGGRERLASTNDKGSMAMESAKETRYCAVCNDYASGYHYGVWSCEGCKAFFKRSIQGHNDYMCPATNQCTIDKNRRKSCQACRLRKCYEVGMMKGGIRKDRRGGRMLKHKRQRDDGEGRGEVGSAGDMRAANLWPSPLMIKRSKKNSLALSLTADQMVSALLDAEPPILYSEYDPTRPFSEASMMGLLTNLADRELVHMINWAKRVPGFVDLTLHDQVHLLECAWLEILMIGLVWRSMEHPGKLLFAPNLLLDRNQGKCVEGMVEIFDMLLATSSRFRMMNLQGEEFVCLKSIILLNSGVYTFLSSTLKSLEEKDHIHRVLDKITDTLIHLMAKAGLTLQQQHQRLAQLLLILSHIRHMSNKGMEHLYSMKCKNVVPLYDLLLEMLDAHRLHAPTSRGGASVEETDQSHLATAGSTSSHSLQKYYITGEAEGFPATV
Chain of Aromatase (Homo sapiens) (P11511 whole entry, looked up): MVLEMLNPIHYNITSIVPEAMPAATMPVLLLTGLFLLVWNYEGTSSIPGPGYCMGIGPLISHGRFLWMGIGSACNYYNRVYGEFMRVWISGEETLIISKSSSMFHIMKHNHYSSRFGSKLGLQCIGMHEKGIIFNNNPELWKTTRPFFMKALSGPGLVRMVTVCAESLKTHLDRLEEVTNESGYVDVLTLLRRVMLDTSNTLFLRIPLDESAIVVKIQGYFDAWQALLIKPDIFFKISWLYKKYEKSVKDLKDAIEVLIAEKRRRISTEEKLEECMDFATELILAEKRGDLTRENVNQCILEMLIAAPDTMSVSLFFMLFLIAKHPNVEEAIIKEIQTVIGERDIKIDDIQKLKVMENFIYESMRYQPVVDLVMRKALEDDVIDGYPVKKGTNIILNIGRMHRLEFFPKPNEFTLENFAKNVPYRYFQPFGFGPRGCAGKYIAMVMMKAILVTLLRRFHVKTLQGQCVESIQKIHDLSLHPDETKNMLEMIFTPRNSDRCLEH

In the case of `COc1ccc(OC)c(CC(C)N)c1` (stereo not given), the Potency result in assay [1], in [2], in assay [3], in [4], in [5] and in [6] was “inactive” throughout. In addition, the Potency result in assay [7], in assay [8], in assay [9], in assay [10], in [11] and in assay [12] was “inactive” each time. Further, the Potency entry in the assay with Aromatase (Homo sapiens) is “inactive”.

As for `O=[N+]([O-])c1ccc(Oc2ccc(C(F)(F)F)cc2[N+](=O)[O-])cc1`, the Potency entry in [1], in assay [5], in assay [6], in [7], in [8] and in assay [14] was “inactive” each time. In addition, the Potency entry (in assay [9]; in [12]; with Aromatase (Homo sapiens)) was “inactive” throughout. Further, the Potency in assay [2] is 19.3 µM (active); in [3] it was 17.2 µM (active); in assay [4], 24.3 µM (active). In addition, the molecule was called inactive in assay [13].

For `CCOC(=O)CC(=O)CCl`, the Potency result in assay [1], in assay [5], in [6], in assay [15], in assay [14] and in assay [9] was “inactive” throughout. The Potency entry in assay [10] and in assay [12] was “inactive” in each case. In addition, the Potency was 61.1 µM (active) in [2]; 19.3 µM (active) in [3]; 24.3 µM (active) in assay [4]; 61.1 µM (active) in [7]; 61.1 µM (active) in [16]; 30.6 µM (active) with Aromatase (Homo sapiens). For the same molecule, the molecule was called inactive in assay [13].

As for `CN(C)[C@@H]1C(=O)C(C(N)=O)=C(O)[C@@]2(O)C(=O)C3=C(O)c4c(O)ccc(Cl)c4[C@@](C)(O)[C@H]3C[C@@H]12`, the Potency entry in [1], in assay [2], in [5], in assay [6], in assay [7] and in assay [16] was “inactive” throughout. The Potency result (in assay [14]; in [12]; in the assay with Aromatase (Homo sapiens)) was “inactive” each time. Moreover, the Potency result in [3] was “inactive and 55.6 µM (active)”; in [4], “inactive and 62.4 µM (active)”. Also, the molecule was classed as inactive in assay [13].

Take `CC(C)OC(=S)S`: the Potency result in [1], in assay [6], in assay [7], in assay [8], in assay [14] and in assay [9] was “inactive” throughout. Further, the Potency result in assay [11] and in [12] was “inactive” each time. For the same molecule, the Potency in [2] was 24.3 µM (active); in [3], 27.3 µM (active); in assay [4], 24.3 µM (active); in assay [5], 17.4 µM (active). Also, the call in assay [13] was inactive.

In the case of `COC(=O)N(C(=O)N1CO[C@@]2(C(=O)OC)Cc3cc(Cl)ccc3C2=N1)c1ccc(OC(F)(F)F)cc1`, the Potency entry in assay [1], in assay [5], in assay [6], in assay [7], in assay [14] and in [11] was “inactive” throughout. Also, the Potency result in [12] was “inactive”. Further, the Potency is 6.63 µM (active) in [2]; 14.8 µM (active) in [3]; 9.36 µM (active) in [4]; 6.69 µM (active) in assay [17]; 23.5 µM (active) in assay [15]; 11.8 µM (active) in assay [16]. For the same molecule, the Potency in [8] was 47.3 µM [cytotoxic] (active). Also, the result in [13] was inactive.

With `N#CNC#N`, the Potency entry in [1], in [2], in assay [3], in assay [5], in assay [6] and in assay [16] was “inactive” in each case. Besides, the Potency entry (in assay [12]; in the assay with Aromatase (Homo sapiens)) was “inactive” in each case. Besides, in assay [4], the Potency is 61.8 µM (active). In addition, the outcome in assay [13] was inactive.

Turning to `CC[C@H]1C[C@@H]2C[C@H]3c4[nH]c5ccc(OC)cc5c4CCN(C2)[C@@H]13`, the Potency result in [1], in assay [5], in assay [18], in assay [6], in assay [15] and in [14] was “inactive” in each case. The Potency entry (in assay [9]; in assay [10]; in assay [11]; in [12]; with Aromatase (Homo sapiens)) was “inactive” in each case. The Potency in assay [2] is 23.9 µM (active); in assay [3], 47.7 µM (active); in assay [4], 53.5 µM (active); in [7], 60.1 µM (active); in assay [16] it was 30.1 µM (active). Further, the result in [13] was inactive.

Take `Cc1cc(C(C)(C)c2cc(C)c(O)c(C)c2)cc(C)c1O`: the Potency was 42.2 µM (active) in [1]; 52.7 µM (active) in assay [2]; 26.4 µM (active) in assay [3]; 26.4 µM (active) in assay [4]; 26.6 µM (active) in assay [5]; 29.6 µM (active) in [15]. Moreover, the results for the Potency (in [7]; in [16]; in the assay with Aromatase (Homo sapiens)) were 23.5 µM (active), 11.8 µM (active) and 16.7 µM (active), respectively. Also, the Potency result in [6] and in assay [12] was “inactive” each time. In assay [13], the molecule was called inactive.

As to `O=C1c2ccccc2C(=O)C1C(=O)C(c1ccccc1)c1ccc(Cl)cc1` (stereo not given), the Potency was 19.5 µM (active) in [1]; 27.3 µM (active) in assay [2]; 27.3 µM (active) in [3]; 21.7 µM (active) in assay [4]; 13.8 µM (active) in [5]; 15.4 µM (active) in [15]. For the same molecule, the Potency in assay [7] was 27.3 µM (active); in assay [16], 15.4 µM (active); in assay [8] it was 5.49 µM [inconclusive] (active); in assay [14], 43.6 µM (active); in the assay with Aromatase (Homo sapiens), 54.5 µM (active). The Potency result in assay [18], in assay [9] and in assay [10] was “inactive” throughout. The molecule was called inactive in [13].

As for `ClC(Cl)=C(c1ccc(Cl)cc1)c1ccc(Cl)cc1`, the Potency entry in [1], in assay [2], in assay [3], in [4], in [5] and in assay [6] was “inactive” each time. The Potency entry (in assay [8]; in assay [14]; in assay [9]; in assay [11]; in [12]; with Aromatase (Homo sapiens)) was “inactive” in each case. The Potency was 62.6 µM (active) and 30.6 µM (active) in assay [7]; 55.8 µM (active) and 30.6 µM (active) in assay [16]. For the same molecule, the molecule was called inactive in assay [13].

Turning to `CC(=O)C(Cl)(Cl)Cl`, the Potency entry in assay [1] and in assay [14] was “inactive” each time. The Potency in assay [2] is 13.2 µM (active); in assay [3], 16.6 µM (active); in assay [4], 16.6 µM (active); in [5] it was 10.6 µM (active); in assay [17], 5.31 µM (active); in assay [6], 26.4 µM (active). Further, the Potency is 13.2 µM (active) in assay [15]; 5.9 µM (active) in assay [7]; 2.35 µM (active) in assay [16]; 1.88 µM [inconclusive] (active) in assay [8]; 23.5 µM (active) in assay [12]; 13.2 µM (active) with Aromatase (Homo sapiens). The molecule was classed as inactive in [13].
